Compound activity from PubChem BioAssay.
hDAT+cocaine: changed hDAT dopamine uptake under cocaine IC80, either direction, primary screen, cocaine antagonist project, cell-based, LLC-PK1 hDAT, [14C]-dopamine uptake, MLSMR; Sodium-dependent dopamine transporter (Homo sapiens), Q01959; LLC-PK1 hDAT cells, [14C]-dopamine uptake with cocaine IC80; actives deviate in either direction; B-score at 10 µM; hit rate 1.3% among 110,000;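 active = Z score or B-score, a plate-position-corrected score, falls beyond the plate's 99.7% confidence bounds, in either direction; inactive = both scores lie inside the 99.7% bounds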
Target sequence (Q01959 whole entry, looked up): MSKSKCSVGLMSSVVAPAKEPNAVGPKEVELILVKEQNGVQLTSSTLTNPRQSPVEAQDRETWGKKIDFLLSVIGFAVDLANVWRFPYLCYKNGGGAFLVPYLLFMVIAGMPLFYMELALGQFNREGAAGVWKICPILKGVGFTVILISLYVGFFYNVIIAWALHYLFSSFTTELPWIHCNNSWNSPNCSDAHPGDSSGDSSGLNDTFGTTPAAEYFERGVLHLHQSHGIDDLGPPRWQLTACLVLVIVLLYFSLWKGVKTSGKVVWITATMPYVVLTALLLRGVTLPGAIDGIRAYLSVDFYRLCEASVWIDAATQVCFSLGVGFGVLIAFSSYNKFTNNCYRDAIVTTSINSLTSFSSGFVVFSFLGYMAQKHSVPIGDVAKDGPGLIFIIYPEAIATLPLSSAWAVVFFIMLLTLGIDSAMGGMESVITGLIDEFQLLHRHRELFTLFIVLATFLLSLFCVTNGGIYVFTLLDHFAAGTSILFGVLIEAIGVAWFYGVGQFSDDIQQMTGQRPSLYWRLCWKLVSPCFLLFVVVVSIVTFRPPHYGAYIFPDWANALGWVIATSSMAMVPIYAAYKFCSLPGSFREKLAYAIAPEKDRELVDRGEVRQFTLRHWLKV
GALR2 ag: GALR2 receptor agonists, primary screen, cell-based; hit rate 0.48% among 140,000; GALR2-expressing cells, agonist activation read-out; Galanin receptor type 2 (Homo sapiens), O43603; activation, % (test concentration not listed); in the data active = activation above about 5%, passing the limit was not always enough
S1P2 ag: S1P2 receptor agonists, primary screen, cell-based. S1P2-expressing cell line, agonist reporter read-out. hit rate 0.46% among 97,000. activation, % at 4.5 µM. Sphingosine 1-phosphate receptor 2 (Homo sapiens), O95136. AID 729, 2007; in the data active = activation above about 16%
S1P2 antag: human S1P2 receptor antagonists, primary screen, cell-based; cell-based S1P2 antagonist assay, inhibition at 5 uM; Sphingosine 1-phosphate receptor 2 (Homo sapiens), O95136; inhibition, % at 5 µM; hit rate 0.21% among 97,000; in the data active = inhibition above about 45%;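 note: CRE beta-lactamase reporter cells expressing human S1P2 stimulated with S1P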
GALR2 antag: GALR2 antagonists in receptor-expressing cells, primary screen. antagonist mode. inhibition, % at 4 µM. hit rate 0.39% among 140,000. AID 828, 2007; in the data active = inhibition above about 27%;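 note: cells stimulated with galanin 1-16 at roughly its EC80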
GALR2 ag confirm: GALR2 agonists, retest of hits, confirmation, cell-based | GALR2-expressing cells, agonist activation | shares compounds with GALR2 ag | hit rate 10% among 460 | activation, % at 5.6 µM; in the data active = activation above about 8.4%
BLA activ ctr: activators of NFAT-driven beta-lactamase reporter, confirmation, counter-screen for GALR2 agonist project, CHO NFAT-bla cells, FRET readout; shares compounds with GALR2 ag; beta-lactamase FRET activation; activation, % at 5.6 µM; hit rate 10% among 460;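 active = activation above the screen-wide mean activation plus 3 SD, cut at about 8% in these data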
Large screens that a line does not name were inactive (follow-up assays come after a bar, where shown). Sampled rows, rich in hits. Any-hit rate of the full collection: about 2.1%.

CC1CCN(S(=O)(=O)c2cccc(C(=O)Oc3ccc([N+](=O)[O-])cc3)c2)CC1	none (no result: hDAT+cocaine, S1P2 ag, S1P2 antag)
CN(NC(=O)C(C)(C)C)c1nc(-c2ccccc2)nnc1C(F)(F)F	none (no result: hDAT+cocaine) | GALR2 ag confirm inactive | BLA activ ctr inactive
COc1ccc2ccccc2c1/C=N/NC(=O)c1sc(N)c(C#N)c1C	GALR2 ag 12 (no result: hDAT+cocaine, S1P2 ag, S1P2 antag) | GALR2 ag confirm inactive | BLA activ ctr inactive
COc1ccccc1[C@@H]1C(c2cccc(Cl)c2)=NN(c2ccccc2)[C@H]1C(=O)N1CCOC1=O	GALR2 ag 30 (no result: S1P2 ag, S1P2 antag) | GALR2 ag confirm 13 | BLA activ ctr 22
N#C/C(=C\c1cn(-c2ccccc2)nc1-c1cc2ccccc2o1)c1nc2ccccc2[nH]1	none (no result: hDAT+cocaine, S1P2 ag, S1P2 antag)
Cc1ccc(NC(=O)/C(=C/c2ccco2)c2ccccc2)c(C)c1	GALR2 ag 91 | GALR2 ag confirm inactive | BLA activ ctr inactive
FC(F)(F)C1=CC(c2ccc(Br)cc2)=NCCN1	none
Cc1ccc(C(C(=O)NC2CCCCC2)N2CCC3(CC2)OCCO3)cc1 (configuration not stated)	none
COc1cccc(NC(=O)c2nn(C)cc2Br)c1	none
O=C(Nc1ccccc1-c1nnn(CC(=O)N2CCCc3ccccc32)n1)c1ccc(Cl)cc1	GALR2 ag 28 | GALR2 ag confirm inactive | BLA activ ctr inactive
Cc1cccc2c1-c1sc(C(=O)Nc3nccs3)cc1CO2	GALR2 ag 89, S1P2 ag 24 | GALR2 ag confirm 11 | BLA activ ctr 24
Nc1c(C(=O)NCC2CCCO2)sc(=S)n1-c1ccccc1 (configuration not stated)	none | GALR2 ag confirm inactive | BLA activ ctr inactive
COC(=O)COC(=O)c1ccc(-n2nnnc2SC)cc1	none
COc1ccc(CCN2CCC(Nc3nc4ccccc4n3Cc3ccc(F)cc3)CC2)cc1	GALR2 ag 25 (no result: S1P2 ag, S1P2 antag) | GALR2 ag confirm 18 | BLA activ ctr inactive
COc1ccc2cc(-c3cc(C(=O)OCC(=O)NC4CCS(=O)(=O)C4)c4ccccc4n3)ccc2c1 (configuration not stated)	GALR2 ag 11 (no result: hDAT+cocaine, S1P2 ag, S1P2 antag) | GALR2 ag confirm 14 | BLA activ ctr 25
CC1CCc2cc(F)cc3c(O)c(C(=O)NCc4ccco4)c(=O)n1c23 (configuration not stated)	GALR2 ag 9.5 | GALR2 ag confirm inactive | BLA activ ctr inactive
Cc1ccc(-n2c(COc3c(C)cccc3C)nnc2SCC(=O)Nc2nccs2)cc1	GALR2 ag 65 | GALR2 ag confirm inactive | BLA activ ctr inactive
COc1ccccc1C(=O)N1CCN(c2cccc(Cl)c2)CC1	none
O=C(CSc1nc(-c2ccccc2)nn1C(=O)c1ccccc1)Nc1cccc([N+](=O)[O-])c1	none
N/C(=N\OC(=O)CSc1ccccc1)c1ccc([N+](=O)[O-])cc1	none (no result: hDAT+cocaine, S1P2 ag, S1P2 antag)
CCOC(=O)c1c(C#N)c(SCC(=O)Nc2ccc(OC)cc2)nc2c1CN(CC)CC2	GALR2 ag 67 | GALR2 ag confirm inactive | BLA activ ctr inactive
COc1ccc2cc3c(N)nn(C(=O)Cc4ccccc4OC)c3nc2c1	none
COc1cc([C@H]2c3[nH]c4ccccc4c3C[C@H]3C(=O)N4[C@@H](c5cc(OC)c(OC)c(OC)c5)c5[nH]c6ccccc6c5C[C@H]4C(=O)N23)cc(OC)c1OC	GALR2 ag 9.6 (no result: S1P2 ag, S1P2 antag) | GALR2 ag confirm inactive | BLA activ ctr inactive
C(=C\c1ccco1)/C1=NN(c2ccccc2)C(c2ccco2)C1 (configuration not stated)	GALR2 ag 72 (no result: hDAT+cocaine, S1P2 ag, S1P2 antag) | GALR2 ag confirm 27 | BLA activ ctr 39
COCCNC(=O)CCc1c(C)nc2c(-c3ccc(F)cc3)c(C)nn2c1C	GALR2 ag 42 | GALR2 ag confirm inactive | BLA activ ctr inactive
C=CCOc1c(Br)cc(/C=N/NC(=O)Cc2ccc(C(F)(F)F)cc2[N+](=O)[O-])cc1OC	none (no result: hDAT+cocaine, S1P2 ag, S1P2 antag)
Cc1cc2c(cc1C)C(c1ccccc1Br)CC(=O)N2 (configuration not stated)	GALR2 ag 21 (no result: hDAT+cocaine, S1P2 ag, S1P2 antag) | GALR2 ag confirm inactive | BLA activ ctr inactive
CCOc1cc(S(=O)(=O)N2CCC(C(N)=O)CC2)ccc1F	none
CCN(CC)C(c1ccc(F)cc1)c1nnnn1C1CCCCC1 (configuration not stated)	GALR2 ag 9.8 | GALR2 ag confirm inactive | BLA activ ctr inactive
CCCCS(=O)(=O)/C=C\C1C2C=CC(C2)C1S(=O)(=O)CCCC (configuration not stated)	none
COCc1nnc(NC(=O)C(C)C)s1	GALR2 ag 136 | GALR2 ag confirm inactive | BLA activ ctr inactive
O=C(NCc1cccnc1)NC(C(F)(F)F)C(F)(F)F	none
CCC(C)c1ccc(NC(=O)CSc2nncn2N)cc1 (configuration not stated)	none
Cc1ccc(NC2(c3nnnn3-c3c(C)cccc3C)CCCCC2)cc1	none (no result: hDAT+cocaine, S1P2 ag, S1P2 antag)
CCn1c(N)c(C(=O)NCC2CCCO2)sc1=S (configuration not stated)	none
Cc1cccc(C2=NC(C(F)(F)F)(C(F)(F)F)c3c(n(-c4ccc(F)cc4)c(=O)[nH]c3=O)N2)c1	none (no result: hDAT+cocaine, S1P2 ag, S1P2 antag)
O=C(NC1CCCCC1)C(c1ccc(Cl)cc1)N1CCC2(CC1)OCCO2 (configuration not stated)	GALR2 ag 11 | GALR2 ag confirm inactive | BLA activ ctr inactive
CCOc1ccccc1N=c1oc2cc(O)ccc2cc1C(=O)NCC1CCCO1 (configuration not stated)	GALR2 ag 66, S1P2 ag 18 | GALR2 ag confirm inactive | BLA activ ctr inactive
C=CCNC(=S)N/N=C(\C)c1ccccn1	none
Cc1ccc(OCc2nnc(SCC(=O)Nc3nccs3)n2-c2ccccc2)cc1C	none
O=C(CSc1nnnn1-c1cccc(Cl)c1)Nc1ccc2c(c1)CCC2	GALR2 ag 8.8 (no result: hDAT+cocaine, S1P2 ag, S1P2 antag) | GALR2 ag confirm inactive | BLA activ ctr inactive
CCNC(=S)N/N=C/c1ccc(OCC(=O)Nc2ccc(OC)cc2)c(OC)c1	none (no result: hDAT+cocaine, S1P2 ag, S1P2 antag)
CCCCn1nc(NC(=O)c2cccs2)c2cc3ccccc3nc21	none | GALR2 ag confirm inactive | BLA activ ctr inactive
COC(=O)c1sc(S(=O)(=O)N2CCN(c3ccccc3)CC2)c(C(=O)OC)c1C	none
CCOC(=O)c1ccc(-c2ccc(/C=C(\C#N)C(=O)NCc3cccs3)o2)cc1	GALR2 ag 9.3 (no result: hDAT+cocaine, S1P2 ag, S1P2 antag) | GALR2 ag confirm 9.4 | BLA activ ctr 8.7
COC(=O)c1c(N)n(CCCN2CCOCC2)c2nc3ccccc3nc12	none
O=C(O)c1c[nH]ccc1=O	GALR2 ag 12 | GALR2 ag confirm inactive | BLA activ ctr inactive
CC(=O)CCn1c(=O)n(CCC(C)=O)c(=O)n(CCC(C)=O)c1=O	GALR2 ag 36 | GALR2 ag confirm inactive | BLA activ ctr inactive
